Screens: PubChem BioAssay, National Center for Advancing Translational Sciences (NCATS)
FLuc counter = inhibits or activates purified firefly luciferase, miR-21 counter-screen. P08659. purified FLuc, Km substrates, luminescence inhibition. Potency, µM (doses to about 57.5 µM), inactives show top-dose activity change, negative = inhibition, usual class: inhibitors. hit rate 6.9% among 360,000;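 further: plate controls were vehicle for no effect and reference inhibitor for full effect; nearly all actives have a fitted effect of over 55% in size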
Target sequence (P08659 whole entry, looked up): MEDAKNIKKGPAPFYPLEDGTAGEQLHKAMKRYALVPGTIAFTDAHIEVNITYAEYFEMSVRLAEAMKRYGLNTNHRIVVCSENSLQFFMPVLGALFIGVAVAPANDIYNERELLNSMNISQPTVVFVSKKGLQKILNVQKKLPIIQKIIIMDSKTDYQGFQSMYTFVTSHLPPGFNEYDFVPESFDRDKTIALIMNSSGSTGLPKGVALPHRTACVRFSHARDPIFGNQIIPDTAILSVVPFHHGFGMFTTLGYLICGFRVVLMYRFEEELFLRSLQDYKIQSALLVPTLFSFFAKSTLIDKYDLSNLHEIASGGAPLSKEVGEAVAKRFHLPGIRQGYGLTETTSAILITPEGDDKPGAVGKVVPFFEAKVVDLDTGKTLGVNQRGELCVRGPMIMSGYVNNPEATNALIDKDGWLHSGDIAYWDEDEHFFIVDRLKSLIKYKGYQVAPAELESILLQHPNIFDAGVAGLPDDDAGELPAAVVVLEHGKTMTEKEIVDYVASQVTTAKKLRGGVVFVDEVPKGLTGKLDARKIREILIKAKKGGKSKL
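Purified P. pyralis luciferase (10nM final) with 10uM D-luciferin and 10uM ATP (Km levels) in 50mM Tris acetate pH 7.5, 10mM Mg acetate, 0.01% Tween-20, 0.05% BSA; qHTS 6-point titration, ~60 µM downward; luminescence read.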
NPC1 prom act = activators of NPC1 promoter; Potency, µM (top dose mostly 9.22 µM), inactives show at the top dose activation, most hits filed as activators; hit rate 2.4% among 320,000; Huh7 NPC1 promoter luciferase reporter, 24 h; further: % of control where 0% means no effect; nearly all actives have a fitted effect of over 60% in size
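Huh7 cells stably carrying NPC1 promoter–luciferase, plated in Opti-MEM with 10% FBS for 2 h, were exposed to compound in DMSO for 24 h at 37 °C; luciferase reagent was added for 10 min and luminescence read.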
KinaseGlo FLuc = Kinase-Glo luciferase inhibition (counter-screen) | AID 1379 | Kinase-Glo luciferase, ATP luminescence, 8 min | hit rate 0.28% among 200,000 | Q27757 | Potency, µM (highest dose often 38.3 µM), without a hit: at the highest dose activity change, negative = inhibition, actives largely listed as inhibitors; further: on the % scale 0 is the no-effect control and ±100 the full control effect; nearly all actives have a fitted effect of over 60% in size
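Substrate mix (final 50 mM imidazole pH 7.2, 50 mM KCl, 7 mM MgCl2, 10 uM ATP, 0.01% Tween 20, 0.05% BSA) plus pin-tool compound, then Kinase-Glo detection mix; 8 min ambient, luminescence read.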
SMN2 splice up = increases expression of the SMN2 splice variant; Potency, µM (titrated, usually from 46.1 µM), without a hit: at the highest dose activity change, positive = activation, usual class: activators; hit rate 2.8% among 210,000; HEK293 SMN2-luciferase splicing reporter, luminescence, 30-36 h; further: % of control where 0% means no effect; nearly all actives have a fitted effect of over 55% in size
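HEK293 cells carry an SMN2 minigene-luciferase reporter in which exon 7 inclusion puts luciferase in frame. Cells were seeded at 2000 cells/well, attached for 10-12 hours, then exposed to compounds for 30-36 hours at 37C before ONE-Glo luminescence.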
Rab9 promoter act = activates the Rab9 promoter | Potency, µM (series often up to 9.22 µM), without a hit: at the top dose activation, negative = inhibition, most hits filed as activators | Huh7 Rab9 promoter-luciferase reporter, luminescence, 24 h | AID 485297 | hit rate 2.8% among 320,000; further: % of control where 0% means no effect; nearly all actives have a fitted effect of over 60% in size
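Stable Rab9-luc Huh7, 1500 cells/well, 2 h settle; cmpd in DMSO, 24 h, 37 °C/5% CO2; luciferase reagent 10 min RT; luminescence.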
ELG1 genotoxic = induces genotoxicity in HEK293T cells with luciferase-tagged ELG1; hit rate 1.3% among 330,000; HEK293T ELG1-luciferase reporter, luminescence, 16 h; Potency, µM (doses to about 46 µM), for inactives: at the highest dose activity change, positive = activation, usual class: activators; further: % of control where 0% means no effect; nearly all actives have a fitted effect of over 60% in size
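16 hr compound incubation (37 °C, 5% CO2) of HEK293T cells carrying luciferase-tagged ELG1; luciferase then measured by ONE-Glo luminescence after 30 min at RT.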
An asterisk follows results filed as active; ? = inconclusive; . = no result shown; [ ] = dose if it differs, or a comment. Most compounds without a hit are left out; they make up all but 7.5% or so of the library. The call rests on the fitted dose curve; in most records, active means well fitted curve in the direction sought with a large enough effect; inconclusive means small, poorly fitted or top-dose-only effect, or another doubt; inactive means no such curve, though single readings can be large; an effect the other way counts as inactive or inconclusive. Potency means the concentration at half of the fitted maximal effect.

SMILES	FLuc counter	NPC1 prom act	KinaseGlo FLuc	SMN2 splice up	Rab9 promoter act	ELG1 genotoxic
CCN1CCN(Cc2ccc(NC(=O)c3cc(NC(=O)c4cc(C)on4)cc(OC)c3)cc2C(F)(F)F)CC1	?	-4.6%	.	.	-0.6%	?
O=C(Cc1ccc(Cl)cc1)NCCc1csc2nc(-c3ccccc3F)nn12	-3.0%	.	.	.	.	.
CSc1nc(-c2ccccc2)nn1C(=O)c1ccc(Cl)cc1	-16.6%	8.4%	-6.9%	?	12.2%	4.3%
COc1ccc(Nc2nc3ccccc3n2C)cc1	15.1µM*	2.51µM*	.	.	3.16µM*	25.4%
COc1ccc(-c2nnc(SCC(=O)Nc3cc(OC)ccc3OC)nc2-c2ccc(OC)cc2)cc1	-6.0%	.	.	.	.	.
CCc1ccc2oc(-c3cc(NC(=O)c4cccs4)ccc3Cl)nc2c1	?	.	.	-16.3%	.	.
COc1ccccc1OCCCn1c(=O)sc2ccccc21	15.1µM*	14.2%	-3.5%	17.8%	28.8%	12.1%
c1ccc(-c2nnn(C34CC5CC(CC(C5)C3)C4)n2)cc1	16.9µM*	6.7%	-4.9%	?	18.2%	?
CN1CCN(c2ccc(-c3cccc(NC(=O)COc4ccccc4)c3)nn2)CC1	1.51µM*	1.58µM*	.	.	1.58µM*	2.59µM*
COc1cccc(NC(=O)CN(C)C(=O)CSc2nc(C)cc(C)n2)c1	5.2%	-1.5%	.	.	0.9%	-0.3%
CCOC(=O)c1ccccc1NC(=O)N1CCC(CN2CCCCC2)CC1	0.7%	.	.	.	.	.
N#CC(C(=O)Nc1cccc(Cl)c1)=C1Nc2ccccc2N1	4.0%	10.6%	1.7%	26.8%	2.5%	4.4%
CC(C)c1nn2c(=O)cc(COC(=O)c3cccc(NC(=O)c4ccccc4F)c3)nc2s1	-9.9%	.	.	.	.	.
NC1=NC(=O)/C(=C/c2cn(Cc3ccccc3)c3ccccc23)S1	-8.5%	-2.5%	0.4%	-33.3%	-1.3%	?
Cc1ccc(-c2csc(N3CCC(C(N)=O)CC3)n2)cc1	10.7µM*	1.26µM*	.	.	2µM*	8.3%
COc1cc(NC(=O)CSc2ncnc3scc(-c4ccccc4)c23)c(C(=O)O)cc1OC	15.1µM*	0.5%	1.3%	19.9%	-5.3%	1.5%
COc1ccc(NC(=O)Cn2c(=O)n(-c3cccc(C(F)(F)F)c3)c(=O)c3sccc32)cc1	-1.4%	.	.	-18.1%	.	.
COc1ccc(CCN(C)C(=O)CCc2nnc(-c3ccccc3)o2)cc1OC	19µM*	4.47µM*	-1.7%	.	3.16µM*	?
CC(C)c1cc(C(N)=O)c(NC(=O)c2cccc(COc3ccc(Cl)cc3)c2)s1	1.51µM*	0.316µM*	-5.5%	1.78µM*	2µM*	0.731µM*
O=C(Nc1ccc2oc(-c3ccccc3F)nc2c1)c1ccccc1Cl	3.38µM*	.	.	14.1µM*	.	.
COc1ccccc1C(=O)NC(=O)CSc1nc(C)cs1	13.5µM*	-3.2%	.	.	9.2%	-1.5%
CCN(CC)C(=O)c1sc(NC(=O)c2cccs2)c(C#N)c1C	-13.9%	-7.7%	-0.5%	.	-8.5%	-3.1%
Cc1ccc(C(=O)Nc2cccc(O)c2)cc1S(=O)(=O)N1CCCCCC1	15.1µM*	29.3%	.	-5.0%	?	6.1%
O=C1NC(=S)N/C1=C/c1ccc2c(c1)OCO2	?	-5.5%	.	.	-13.9%	-15.1%
COc1cc(C2C=C(C(=O)O)Nc3ncnn32)ccc1O (stereo unspecified)	1.3%	.	.	-9.3%	.	.
